Measurements taken from PubChem BioAssay AID651903 (Broad Institute, 2012).
Screen size: about 22,000 compounds; about 1,100 (5%) were called active. The list comes from a sample in which actives are over-represented; it also holds similar structures and randomly drawn compounds. Unmarked numbers belong to inactive results. Rule as the data show it: active = activity score above about 55%; inconclusive = no clear call, values can overlap the other calls; inactive = below that.

Assay: inhibitors of intracellular Trypanosoma cruzi, primary screen, cell-based, plate reader, single point, set 2 (AID 651903);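 also: parasites and compound incubated about four days before reading; 0% = median of neutral control wells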
Settings: intracellular Trypanosoma cruzi in host cells, at 5.01 µM, hits give high values

Going from `C[C@H](CO)N1C[C@H](C)[C@@H](CN(C)S(=O)(=O)c2ccc(F)cc2)Oc2c(NC(=O)Nc3ccccc3)cccc2C1=O` to `C[C@H]1CN([C@@H](C)CO)C(=O)c2cccc(NC(=O)Nc3ccc(C(F)(F)F)cc3)c2O[C@H]1CN(C)S(=O)(=O)c1ccccc1`, the activity score (inhibition) falls from 14.1% to 11.5%.

First: C[C@H]1CN([C@@H](C)CO)C(=O)Cc2cc(NS(=O)(=O)c3ccc(Cl)cc3)ccc2O[C@H]1CN(C)S(C)(=O)=O
Second: Cc1ccc(S(=O)(=O)N(C)C[C@@H]2Oc3ccc(NS(=O)(=O)c4c(C)noc4C)cc3CC(=O)N([C@H](C)CO)C[C@H]2C)cc1
The activity score (inhibition) of the first is lower: -19.4% for the first, 4.67% for the second.

Going from `COc1ccc(S(=O)(=O)N(C)C[C@H]2OCCCC[C@@H](C)Oc3ccc(NC(=O)c4ccncc4)cc3C(=O)N([C@H](C)CO)C[C@@H]2C)cc1` to `Cc1ccc(S(=O)(=O)N(C)C[C@H]2OCCCC[C@@H](C)Oc3ccc(NS(C)(=O)=O)cc3C(=O)N([C@H](C)CO)C[C@@H]2C)cc1`, the activity score (inhibition) rises from -7.48% to 4.35%.

Compared with `COc1ccc(S(=O)(=O)N(C)C[C@H]2OCc3cnnn3CCCC(=O)N([C@H](C)CO)C[C@H]2C)cc1`, `C[C@H]1CN([C@@H](C)CO)C(=O)CCCn2nncc2CO[C@@H]1CN(C)S(=O)(=O)c1ccccc1C#N` is lower in activity score (inhibition): 0.901% for the first, -9.5% for the second.

Compared with `C[C@@H]1CN([C@@H](C)CO)C(=O)c2cccc(NC(=O)CCCCCC(=O)Nc3ccccc3N)c2O[C@@H]1CN(C)CC1CCCCC1`, `C[C@H](CO)N1C[C@H](C)[C@H](CN(C)CC2CCCCC2)Oc2ccc(NC(=O)CCCCCC(=O)Nc3ccccc3N)cc2C1=O` is lower in activity score (inhibition): 17.2% for the first, 0.222% for the second.

Going from `CC(C)NC(=O)Nc1cccc2c1O[C@H](CN(C)CC1CCCCC1)[C@H](C)CN([C@H](C)CO)C2=O` to `Cc1noc(C)c1NC(=O)Nc1ccc2c(c1)CC(=O)N([C@@H](C)CO)C[C@H](C)[C@@H](CN(C)CC1CCCCC1)O2`, the activity score (inhibition) rises from -12% to 4.18%.

First: C[C@@H]1CN([C@@H](C)CO)C(=O)c2cccc(NC(=O)CCCCCC(=O)Nc3ccccc3N)c2O[C@H]1CN(C)C(=O)Nc1cccc2ccccc12
Second: C[C@@H]1CN([C@H](C)CO)C(=O)c2cc(NC(=O)CCCCCC(=O)Nc3ccccc3N)ccc2O[C@@H]1CN(C)S(=O)(=O)c1ccc(Cl)cc1
The activity score (inhibition) of the first is lower: 0.294% for the first, 15.5% for the second.

Going from `COc1cc(/C=N\NC(=O)CCCCCCC(=O)NO)c(Br)cc1O` to `O=C(NO)c1ccc(C(=O)N/N=C/c2ccc([N+](=O)[O-])c(O)c2)cc1`, the activity score (inhibition) falls from 22.6% to 1.55%.

Going from `C[C@@H]1CN([C@H](C)CO)C(=O)c2cccc(NC(=O)C3CC3)c2O[C@@H]1CN(C)C(=O)Nc1ccccc1` to `C[C@@H]1CN([C@@H](C)CO)C(=O)c2cccc(NC(=O)Nc3ccc(F)cc3)c2O[C@@H]1CN(C)C(=O)Nc1ccccc1`, the activity score (inhibition) rises from -22.6% to -2.37%.

Compared with `C[C@H]1CN([C@@H](C)CO)C(=O)c2cccc(NS(=O)(=O)c3ccccc3)c2O[C@@H]1CN(C)C(=O)Nc1ccc(C(F)(F)F)cc1`, `Cc1ccc(S(=O)(=O)Nc2cccc3c2O[C@H](CN(C)C(=O)Nc2ccc(C(F)(F)F)cc2)[C@@H](C)CN([C@@H](C)CO)C3=O)cc1` is lower in activity score (inhibition): 34.3% for the first, -14.4% for the second.

First: C[C@@H]1CN([C@H](C)CO)C(=O)c2cccc(NC(=O)Nc3ccc(C(F)(F)F)cc3)c2O[C@H]1CN(C)S(=O)(=O)c1ccc(Cl)cc1
Second: C[C@@H]1CN([C@H](C)CO)C(=O)c2cccc(NC(=O)Nc3ccc(F)cc3)c2O[C@@H]1CN(C)C(=O)Nc1ccc(C(F)(F)F)cc1
The activity score (inhibition) of the first is higher: 36.7% for the first, -4.83% for the second.

Going from `C[C@@H]1CN([C@H](C)CO)C(=O)c2cccc(NC(=O)c3ccc(-c4nccs4)cc3)c2O[C@@H]1CN(C)C(=O)Nc1ccc(C(F)(F)F)cc1` to `C[C@H]1CN([C@@H](C)CO)C(=O)c2cccc(NC(=O)c3ccc(-c4nccs4)cc3)c2O[C@@H]1CN(C)C(=O)Nc1ccc(C(F)(F)F)cc1`, the activity score (inhibition) falls from 38.2% to -8.3%.

Compared with `COc1ccc(NC(=O)Nc2cccc3c2O[C@H](CN(C)S(=O)(=O)c2cn(C)cn2)[C@H](C)CN([C@@H](C)CO)C3=O)cc1`, `C[C@H](CO)N1C[C@H](C)[C@H](CN(C)S(=O)(=O)c2cn(C)cn2)Oc2c(NC(=O)c3ccc(-c4nccs4)cc3)cccc2C1=O` is higher in activity score (inhibition): -20.8% for the first, -7.9% for the second.

First: C[C@@H]1CN([C@@H](C)CO)C(=O)c2cccc(N(C)C)c2O[C@H]1CN(C)S(=O)(=O)c1cccs1
Second: Cc1noc(C)c1NC(=O)Nc1ccc2c(c1)C(=O)N([C@H](C)CO)C[C@H](C)[C@H](CN(C)S(=O)(=O)c1cccs1)O2
The activity score (inhibition) of the first is lower: -13.3% for the first, 2.68% for the second.

Compared with `Cc1noc(C)c1NC(=O)N(C)C[C@@H]1Oc2ccc(NC(=O)Nc3ccc(C(F)(F)F)cc3)cc2C(=O)N([C@H](C)CO)C[C@@H]1C`, `C[C@@H]1CCCCO[C@@H](CN(C)C(=O)Nc2ccccc2)[C@@H](C)CN([C@H](C)CO)C(=O)c2cc(NC(=O)Nc3ccc(F)cc3)ccc2O1` is higher in activity score (inhibition): 0.983% for the first, 7.86% for the second.

Compared with `C[C@H](CO)N1C[C@H](C)[C@@H](CN(C)S(=O)(=O)c2ccc(F)cc2)Oc2ccc(NC(=O)CCC(F)(F)F)cc2C1=O`, `COc1ccc(S(=O)(=O)N(C)C[C@H]2Oc3ccc(NS(=O)(=O)c4ccc(F)cc4)cc3C(=O)N([C@H](C)CO)C[C@H]2C)cc1` is higher in activity score (inhibition): 4.98% for the first, 6.09% for the second.

Compared with `C[C@@H]1CN([C@H](C)CO)C(=O)c2cccc(NC(=O)c3nc4ccccc4s3)c2O[C@@H]1CN(C)Cc1ccc(Oc2ccccc2)cc1`, `COc1ccc(CN(C)C[C@@H]2Oc3ccc(NC(=O)c4ccncc4)cc3CC(=O)N([C@H](C)CO)C[C@H]2C)cc1` is lower in activity score (inhibition): 24.2% for the first, -3.55% for the second.

First: COc1ccc(S(=O)(=O)N(C)C[C@@H]2Oc3ccc(NS(=O)(=O)c4cn(C)cn4)cc3C(=O)N([C@@H](C)CO)C[C@@H]2C)cc1
Second: C[C@H](CO)N1C[C@H](C)[C@H](CN(C)Cc2ccncc2)Oc2ccc(NS(=O)(=O)c3ccc(F)cc3)cc2CC1=O
The activity score (inhibition) of the first is lower: -13% for the first, -4.01% for the second.

First: C[C@@H]1CN([C@H](C)CO)C(=O)Cc2cc(NC(=O)Nc3ccccc3)ccc2O[C@@H]1CN(C)Cc1ccc(C(F)(F)F)cc1
Second: C[C@H]1CN([C@@H](C)CO)C(=O)Cc2cc(NC(=O)Nc3ccccc3)ccc2O[C@H]1CN(C)Cc1ccncc1
The activity score (inhibition) of the first is higher: 14.2% for the first, 6.16% for the second.

Going from `C[C@@H]1CN([C@H](C)CO)C(=O)Cc2cc(NC(=O)c3ccncc3)ccc2O[C@@H]1CN(C)Cc1ccncc1` to `C[C@H](CO)N1C[C@H](C)[C@H](CN(C)Cc2ccc(C(F)(F)F)cc2)Oc2ccc(N(C)C)cc2CC1=O`, the activity score (inhibition) rises from -11.9% to 50.9%.

Compared with `C[C@@H]1CN([C@H](C)CO)C(=O)Cc2cc(N(C)C)ccc2O[C@@H]1CN(C)Cc1ccccc1`, `C[C@@H]1CCCCO[C@H](CN(C)Cc2ccncc2)[C@@H](C)CN([C@H](C)CO)C(=O)c2cc(NC(=O)CCCN(C)C)ccc2O1` is lower in activity score (inhibition): -5.53% for the first, -8.02% for the second.

Compared with `CC(C)NC(=O)Nc1ccc2c(c1)C(=O)N([C@H](C)CO)C[C@H](C)[C@H](CN(C)Cc1ccc(C(=O)O)cc1)OCCCC[C@@H](C)O2`, `CC(C)NC(=O)Nc1ccc2c(c1)C(=O)N([C@H](C)CO)C[C@H](C)[C@@H](CN(C)Cc1ccc(C(F)(F)F)cc1)OCCCC[C@@H](C)O2` is lower in activity score (inhibition): -25.6% for the first, -27.7% for the second.

For `CC(C)NC(=O)N(C)C[C@@H]1OCCCC[C@@H](C)Oc2ccc(NC(=O)Nc3ccccc3)cc2C(=O)N([C@H](C)CO)C[C@@H]1C`, the activity score (inhibition) was -24.2%.

For `C[C@H]1CN([C@@H](C)CO)C(=O)c2cccc(NC(=O)CCCCCC(=O)Nc3ccccc3N)c2O[C@@H]1CN(C)CC1CCCCC1`, the activity score (inhibition) was 81.9% (active).
In the case of `C[C@@H]1CN([C@H](C)CO)C(=O)c2cccc(NC(=O)CCCCCC(=O)Nc3ccccc3N)c2O[C@H]1CN(C)CC1CCCCC1`, the activity score (inhibition) is reported as 62.4% (active).
In the case of `C[C@@H]1CN([C@H](C)CO)C(=O)c2cccc(NS(=O)(=O)c3ccc(F)cc3)c2O[C@@H]1CN(C)C(=O)Nc1ccc(C(F)(F)F)cc1`, the activity score (inhibition) is reported as 65.8% (active).
With `C[C@H](CO)N1C[C@H](C)[C@H](CN(C)C(=O)Nc2ccccc2)Oc2c(NC(=O)Nc3ccc(C(F)(F)F)cc3)cccc2C1=O` the activity score (inhibition) was 70.2% (active).
For `C[C@H](CO)N1C[C@H](C)[C@H](CN(C)C(=O)Nc2ccc(C(F)(F)F)cc2)Oc2c(NC(=O)c3ccncc3)cccc2C1=O`, the activity score (inhibition) was 72.4% (active).
With `C[C@@H]1CN([C@@H](C)CO)C(=O)c2cccc(NC(=O)Nc3ccc(C(F)(F)F)cc3)c2O[C@@H]1CN(C)S(=O)(=O)c1ccc(F)cc1` the activity score (inhibition) was 71.6% (active).
With `C[C@H](CO)N1C[C@H](C)[C@H](CN(C)Cc2ccc(-c3ccccc3)cc2)Oc2ccc(NC(=O)Nc3ccc(F)cc3)cc2CC1=O` the activity score (inhibition) was 58.8% (active).
In the case of `C[C@@H]1CN([C@H](C)CO)C(=O)Cc2cc(NC(=O)c3ccncc3)ccc2O[C@H]1CN(C)Cc1ccc(-c2ccccc2)cc1`, the activity score (inhibition) is reported as 57.2% (active).
With `C[C@H]1CN([C@@H](C)CO)C(=O)Cc2cc(N(C)C)ccc2O[C@@H]1CN(C)Cc1ccc(-c2ccccc2)cc1` the activity score (inhibition) was 68.2% (active).
In the case of `C[C@@H]1CCCCO[C@@H](CN(C)Cc2ccc(C(F)(F)F)cc2)[C@@H](C)CN([C@H](C)CO)C(=O)c2cc(NC(=O)Nc3ccccc3)ccc2O1`, the activity score (inhibition) is reported as 67.7% (active).
For `CC(C)NC(=O)Nc1ccc2c(c1)C(=O)N([C@H](C)CO)C[C@H](C)[C@H](CN(C)C(=O)Nc1ccc(C(F)(F)F)cc1)OCCCC[C@@H](C)O2`, the activity score (inhibition) was 56.9% (active).
